hgDAF12 agonist – agonists of H. glycines DAF-12 nuclear receptor | activation, % at 6.8 µM | 1.8% of 370,000 active | HEK293 GAL4-hgDAF12 UAS-luciferase reporter, agonist luminescence; normalized to butyrate control;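 active = activation above a cutoff set at the mean of all screened compounds plus 3 SD, cut at about 10% in these data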;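 also: 0% = DMSO wells and 100% = sodium butyrate wells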
ssDAF12 agonist – activates DAF-12 receptor from parasite S. stercoralis; HEK293 ssDAF-12/GRIP1 lit1-tk-luc reporter, luminescence; % of 3 µM dafachronic acid response; activation, % at 6.8 µM; 1% of 370,000 active; AID 652126;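 active = activation above the mean over all tested compounds plus 3 SD, cut at about 0.9% in these data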;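 also: 0% = DMSO-only wells and 100% = 3 µM delta7-dafachronic acid wells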
hcDAF12 agonist – activators of H. contortus DAF-12 nuclear receptor. AID 652067. activation, % at 6.8 µM. 1.4% of 370,000 active. HEK293 hcDAF-12 lit1-tk-luc reporter, luminescence; 0% DMSO, 100% Δ7-dafachronic acid;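 active = activation above the mean of all tested compounds plus 3 SD, cut at about 5.5% in these data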;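 also: 100% = response to 3 µM Δ7-dafachronic acid high control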
DAX1 inh-1 – inhibitors of DAX1 repression of SF-1 activated StAR promoter. HEK293T StAR-luciferase reporter, SF-1/DAX-1 repression relief. inhibition, % at 6.8 µM. 1.1% of 370,000 active;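 active = inhibition above the mean over all tested compounds plus 3 SD, cut at about 3.6% in these data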;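 also: 0% = DAX-1 cells with DMSO and 100% = cells lacking DAX-1 with DMSO; higher inhibition means more luminescence from relief of DAX-1 repression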
DAX1 inh-2 – inhibitors of human orphan nuclear receptor DAX1 (NR0B1); P51843; inhibition, % at 6.75 µM; HEK293 Gal4-DAX1 luciferase reporter, luminescence; AID 504766; 0.99% of 340,000 active;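 active = inhibition above the mean over all tested compounds plus 3 SD, cut at about 4.2% in these data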;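 also: 0% = DAX1-transfected cells with DMSO and 100% = empty-vector control cells with DMSO; inhibition shows as a rise in luminescence from relieved DAX1 repression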
hgDAF12 ag – confirmation of H. glycines DAF-12 agonists; 80% of 3,300 active; HEK293 GAL4-hgDAF12 luciferase reporter, agonist mode; percent of butyrate response; activation, % at 6.8 µM; shares compounds with hgDAF12 agonist;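 active = mean activation over triplicate wells above the hit cutoff derived from the earlier primary screen, cut at about 11% in these data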;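 also: 0% = DMSO low control and 100% = 2 mM sodium butyrate high control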
LXRb DAF12 ctr – activates human LXR-beta, counter-screen for DAF-12 agonists | shares compounds with hgDAF12 agonist | 3,300 tested, under 10 active | HEK293 Gal4-LXR luciferase reporter, 24 h | activation, % at 6.8 µM;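 active = mean activation of the triplicate above a set limit carried over from the primary screen, none filed active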
Target sequence (P55055 whole entry, looked up, the tested form may be a part): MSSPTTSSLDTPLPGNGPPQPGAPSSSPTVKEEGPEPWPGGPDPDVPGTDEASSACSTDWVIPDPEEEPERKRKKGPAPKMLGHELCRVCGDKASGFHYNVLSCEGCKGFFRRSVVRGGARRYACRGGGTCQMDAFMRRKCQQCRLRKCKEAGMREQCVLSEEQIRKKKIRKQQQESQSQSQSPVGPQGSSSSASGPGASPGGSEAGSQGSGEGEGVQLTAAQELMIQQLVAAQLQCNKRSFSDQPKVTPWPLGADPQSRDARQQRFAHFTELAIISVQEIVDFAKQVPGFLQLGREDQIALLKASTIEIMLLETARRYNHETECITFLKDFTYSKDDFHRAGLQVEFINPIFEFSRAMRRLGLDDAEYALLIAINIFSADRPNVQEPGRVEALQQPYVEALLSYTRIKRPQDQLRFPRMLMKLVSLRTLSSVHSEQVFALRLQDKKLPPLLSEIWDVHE
* hit, by the source's call; . = no result given. An excerpt weighted towards active compounds, which were near 4.1% of everything screened.

SMILES	hgDAF12 agonist	ssDAF12 agonist	hcDAF12 agonist	DAX1 inh-1	DAX1 inh-2	hgDAF12 ag	LXRb DAF12 ctr
O=C(Nc1cccc(C(F)(F)F)c1)c1cc[n+]([O-])cc1	-2	-1	-1	0	-1	.	.
O=C(Cn1cnc2ccccc21)N/N=C/c1ccccc1	3	0	-1	1	0	.	.
NC(=O)c1c(N)[nH]c(C(=O)c2ccccc2)c1-c1ccccc1C(F)(F)F	-1	-1	-1	.	.	.	.
O=C(/C=C/c1ccc(Cl)c(Cl)c1)NC1=NCCS1	13*	0	3	1	1	10*	0
CNc1nc(-c2ccc3c(c2)CCN3C(=O)c2ccccc2C)cs1	21*	0	1	1	1	15*	0
Cc1ccc(/C=N/NC(=O)c2ccccn2)s1	15*	0	4	3	1	14*	1
Cc1cc(OCC(=O)OCC(=O)N(C)C2CCS(=O)(=O)C2)ccc1Cl (centres undefined)	0	-1	0	1	-1	.	.
CCCCCCSc1nsc(NC(=O)CC(C)C)n1	4	0	2	0	2	.	.
Cc1ccc(C(C)(C)NC(=O)C2CCC(=O)N(C3CCCCCC3)C2)cc1 (centres undefined)	13*	0	6.0*	3	1	14*	0
Cc1cccc(NC(=O)c2ccc(N3CCOCC3)c([N+](=O)[O-])c2)n1	14*	-1	0	1	2	5	0
O=C(N/N=C/c1ccc(N2CCOCC2)cc1)c1cccs1	20*	-1	3	4.4*	1	14*	1
C/C(=N\Nc1nccnc1Cl)c1ccc(Br)cc1	17*	0	5.8*	2	1	6	0
O=C(CCc1ccccc1)N[C@H]1[C@@H](OC(=O)c2ccc([N+](=O)[O-])cc2)CCC[C@]12C(=O)N(Cc1ccccc1)c1ccccc12	2	-1	-1	1	.	.	.
O=C(c1ccccc1)c1cc2cc(Cl)ccc2[nH]1	5	1	3	1	2	.	.
O=C(Nc1ccc2ccccc2n1)C1CCCCC1	15*	0	2	2	.	16*	1
Cc1ccc(-c2nc3ccccc3s2)cc1NC(=O)c1ccc2c(c1)OCO2	-2	0	-2	0	0	.	.
C=CCN(C(=O)[C@@H](C)[C@@H](O)c1ccc(Cl)cc1)c1ccccc1	2	-1	-3	-1	.	.	.
CCc1nc2ccc(C(=O)N3CCN(C)CC3)cn2c1N(CCC(C)C)CCN(C)C	-2	-1	0	0	.	.	.
Cc1ccc(/C=N/NC(=O)c2ccoc2C)s1	15*	0	2	3	1	10	1
COc1ccc(OCc2cc(C(=O)N(C)C3CCOC3)no2)c(Cl)c1 (centres undefined)	-2	-1	-1	-1	1	.	.
O=C1c2ccccc2CN1CCSC(=S)N1CCOCC1	16*	0	4	3	3	16*	1
O=C(NN=Cc1ccc2c(c1)OCO2)c1ccncc1	-1	-1	0	1	1	.	.
C/C(=N\NC(=O)c1cccs1)c1ccc2c(c1)OCO2	20*	0	5	3	.	8	0
COc1ccccc1/C=C/CN1CCSCC1	16*	-1	-1	0	0	0	0
O=C(Nc1ccc(NC(=O)C2CC2)cn1)c1ccccc1	16*	0	5	3	0	13*	1
CN(N=Cc1ccc(N(C)C)cc1)C(=O)c1ccccc1N	3	-1	1	2	.	.	.
COc1cc(/C=C2/SC(=S)N(Cc3ccccc3)C2=O)ccc1OCC(=O)O	1	-1	-1	1	1	.	.
O=C(N/N=C/c1c(-c2ccccc2)[nH]c2ccccc12)c1cccnc1	18*	0	1	-2	0	10	0
COc1cccc(C(=O)Nc2ccc(C3CC3(Cl)Cl)cc2)c1 (centres undefined)	19*	1.2*	2	3	0	18*	1
